{"source": "PubChem BioAssay AID1347418", "about": "(Sanford-Burnham Center for Chemical Genomics, 2020)", "note": "Among all 1,300 compounds or so, about 750 (58%) were called active. This is one part of the list. Unmarked numbers belong to inactive results.", "data": [{"target": "Sulfhydryl oxidase 1 (Homo sapiens) (UniProt O00391)", "sequence (O00391 whole entry, looked up)": "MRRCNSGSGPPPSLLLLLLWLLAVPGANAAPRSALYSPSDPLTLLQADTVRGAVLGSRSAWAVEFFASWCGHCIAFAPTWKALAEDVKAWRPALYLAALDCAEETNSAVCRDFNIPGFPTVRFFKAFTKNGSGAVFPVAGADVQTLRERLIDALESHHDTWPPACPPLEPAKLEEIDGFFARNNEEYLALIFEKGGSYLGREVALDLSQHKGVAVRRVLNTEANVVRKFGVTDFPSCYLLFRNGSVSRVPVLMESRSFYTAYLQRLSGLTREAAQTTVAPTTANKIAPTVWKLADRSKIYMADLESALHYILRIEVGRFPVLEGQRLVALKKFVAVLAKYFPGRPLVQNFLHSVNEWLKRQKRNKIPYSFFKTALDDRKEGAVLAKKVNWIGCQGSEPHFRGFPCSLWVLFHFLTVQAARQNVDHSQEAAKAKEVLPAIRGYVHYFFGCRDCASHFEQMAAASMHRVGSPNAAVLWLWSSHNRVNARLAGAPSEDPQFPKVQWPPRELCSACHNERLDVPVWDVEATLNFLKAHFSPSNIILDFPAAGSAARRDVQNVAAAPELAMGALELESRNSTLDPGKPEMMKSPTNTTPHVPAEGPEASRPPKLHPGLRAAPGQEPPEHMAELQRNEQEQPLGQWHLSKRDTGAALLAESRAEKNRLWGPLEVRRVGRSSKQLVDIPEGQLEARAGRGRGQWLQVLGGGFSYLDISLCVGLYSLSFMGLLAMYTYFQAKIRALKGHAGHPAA", "experiment": "QSOX1 enzyme inhibitors, primary screen, biochemical, ROS-Glo H2O2 luminescence, HTS (AID 1347418)", "conditions": "recombinant QSOX1, ROS-Glo H2O2 luminescence; at 12.5 µM; hits give high values; active = any value above zero", "values": [{"compound": "Cc1nc2sccn2c(=O)c1CCN1CCC(=C(c2ccc(F)cc2)c2ccc(F)cc2)CC1", "inhibition": "1.1% (active)"}, {"compound": "NC1(C(=O)O)CCc2cc(C(=O)O)ccc21", "note": "(centres undefined)", "inhibition": "-2.9%"}, {"compound": "COc1cc(CNC(=O)CCCCCCC(C)C)ccc1O", "inhibition": "7.6% (active)"}, {"compound": "OCC1O[C@H](O)C(Cl)C(O)C1O", "note": "(some centres undefined)", "inhibition": "4.9% (active)"}, {"compound": "NC(N)=NC(=O)c1nc(Cl)c(N)nc1N", "inhibition": "-2.5%"}, {"compound": "Cn1ccnc1", "inhibition": "-4.4%"}, {"compound": "C[C@]12CC[C@@H]3c4ccc(O)cc4CC[C@H]3[C@@H]1CCC2=O", "inhibition": "-1.6%"}, {"compound": "CCN(CC)CCOC(=O)c1ccc(N)cc1", "inhibition": "-3.4%"}, {"compound": "Cc1ccc(S(=O)(=O)N[C@@H](Cc2ccccc2)C(=O)CCl)cc1", "inhibition": "-8.2%"}, {"compound": "Clc1ccc(N2CCN(Cc3cc4ccccn4n3)CC2)cc1", "inhibition": "21.7% (active)"}, {"compound": "CCC1(C)CC(=O)NC1=O", "note": "(centres undefined)", "inhibition": "0.9% (active)"}, {"compound": "N[C@@H]1CONC1=O", "inhibition": "-12.8%"}, {"compound": "O=C(c1ccc(Cl)cc1)N1CCN(c2ccc([N+](=O)[O-])c3ncccc23)CC1", "inhibition": "1.5% (active)"}, {"compound": "CCOC(=O)C(C)Oc1cccc2c(=O)n(CC(=O)Nc3ccc4c(c3)OCCO4)ccc12", "note": "(centres undefined)", "inhibition": "-3.2%"}, {"compound": "CC(=O)O[C@]1(C(C)=O)CC[C@H]2[C@@H]3C=C(Cl)C4=CC(=O)[C@@H]5C[C@@H]5[C@]4(C)[C@H]3CC[C@@]21C", "inhibition": "6.1% (active)"}, {"compound": "COc1cccc(-c2cc(=O)c3ccccc3o2)c1N", "inhibition": "0.9% (active)"}, {"compound": "O=c1ccc2c(OCCCCc3ccccc3)c3ccoc3cc2o1", "inhibition": "2.3% (active)"}, {"compound": "CC(C)C(=O)Nc1ccc([N+](=O)[O-])c(C(F)(F)F)c1", "inhibition": "6.8% (active)"}, {"compound": "Cc1cccc(C(=O)NCN2CCN(c3ccccc3C#N)CC2)c1", "inhibition": "-1.8%"}, {"compound": "NS(=O)(=O)C#Cc1ccccc1", "inhibition": "0.5% (active)"}, {"compound": "CC(=O)[C@]1(O)Cc2c(O)c3c(c(O)c2[C@@H](O[C@H]2C[C@H](N)[C@H](O)[C@H](C)O2)C1)C(=O)c1ccccc1C3=O", "inhibition": "-0.7%"}, {"compound": "CN(C)CCC=C1c2ccccc2CCc2ccccc21", "inhibition": "-4.4%"}, {"compound": "N[C@H](CCCP(=O)(O)O)C(=O)O", "inhibition": "-1.3%"}, {"compound": "O=C(c1ccc2c(c1)OCCO2)N1CCCCC1", "inhibition": "4.8% (active)"}, {"compound": "CCOC(=O)C1=C(C)NC(C)=C(C(=O)OC)C1c1cccc([N+](=O)[O-])c1", "note": "(centres undefined)", "inhibition": "1% (active)"}, {"compound": "CNCCC=C1c2ccccc2CCc2ccccc21", "inhibition": "2.3% (active)"}, {"compound": "NC(=O)C1=C[N+](=C2OC(COP(=O)(O)OP(=O)([O-])OC[C@H]3O[C@@H](n4cnc5c(N)ncnc54)C(OP(=O)(O)O)[C@H]3O)C(O)C2O)C=CC1", "note": "(some centres undefined)", "inhibition": "-0.9%"}, {"compound": "CCc1c(C(=O)NCCc2ccc(N3CCCCC3)cc2)[nH]c2ccc(Cl)cc12", "inhibition": "1.2% (active)"}, {"compound": "O=Nc1c(-c2c(O)[nH]c3ccccc23)[nH]c2ccccc12", "inhibition": "42.8% (active)"}, {"compound": "CC(=O)N[C@@H](Cc1c[nH]c2ccccc12)C(=O)OCc1cc(C(F)(F)F)cc(C(F)(F)F)c1", "inhibition": "2% (active)"}, {"compound": "CCCc1c(OCCCOc2ccc(OCC(=O)O)cc2)ccc(C(C)=O)c1O", "inhibition": "4.1% (active)"}, {"compound": "NS(=O)(=O)c1cc2c(cc1Cl)NC=NS2(=O)=O", "inhibition": "2.5% (active)"}, {"compound": "CNCC(O)c1ccc(O)c(O)c1", "note": "(centres undefined)", "inhibition": "2.8% (active)"}, {"compound": "CC(C)C[C@H](NC(=O)[C@H](O)[C@H](N)Cc1ccccc1)C(=O)O", "inhibition": "9.6% (active)"}, {"compound": "c1cnc2c(c1)ccc1cccnc12", "inhibition": "-2.1%"}, {"compound": "CCN(Cc1ccncc1)C(=O)C(CO)c1ccccc1", "note": "(centres undefined)", "inhibition": "-4.5%"}, {"compound": "Nc1nc(SCc2ccc([N+](=O)[O-])cc2)c2ncn([C@@H]3O[C@H](CO)[C@H](O)C3O)c2n1", "note": "(some centres undefined)", "inhibition": "4.9% (active)"}, {"compound": "CC(=O)N[C@H]1[C@H]([C@H](O)[C@H](O)CO)OC(C(=O)O)=C[C@@H]1O", "inhibition": "10.4% (active)"}, {"compound": "Nc1nc2c(ncn2COC(CO)CO)c(=O)[nH]1", "inhibition": "0.2% (active)"}, {"compound": "COCCCC/C(=N\\OCCN)c1ccc(C(F)(F)F)cc1", "inhibition": "-2%"}, {"compound": "Cc1cn([C@H]2C[C@@H](N=[N+]=[N-])[C@@H](CO)O2)c(=O)[nH]c1=O", "inhibition": "1.9% (active)"}, {"compound": "CC(N)=NCCCC[C@@H](N)C(=O)O", "inhibition": "-0.6%"}, {"compound": "NC(=NCc1ccccc1)NC(=O)c1nc(Cl)c(N)nc1N", "inhibition": "4.4% (active)"}, {"compound": "COc1ccc2c(c1)c(CC(=O)O)c(C)n2C(=O)c1ccccc1", "inhibition": "-3.5%"}, {"compound": "CC(C)(C)c1onc(OCP(=O)(O)O)c1CC(N)C(=O)O", "note": "(centres undefined)", "inhibition": "4.7% (active)"}, {"compound": "NC/C=C\\C(=O)O", "inhibition": "-0.4%"}, {"compound": "CNCCC(Oc1ccccc1C)c1ccccc1", "note": "(centres undefined)", "inhibition": "0%"}, {"compound": "NC[C@H]1O[C@@H](n2cnc3c(N)ncnc32)[C@H](O)[C@@H]1O", "inhibition": "-4.6%"}, {"compound": "N[C@@H](Cc1ccc(F)cc1)C(=O)O", "inhibition": "0.8% (active)"}, {"compound": "COc1cc2c(CCNC(C)=O)c[nH]c2cc1Cl", "inhibition": "-1.4%"}, {"compound": "CN(C)CCN(Cc1cccs1)c1ccccn1", "inhibition": "7% (active)"}, {"compound": "CCOC(=O)C1=C(C)NC(C)=C(C(=O)OCC)C1c1c(F)c(F)c(F)c(F)c1F", "inhibition": "-3.2%"}, {"compound": "CC(N)(C(=O)O)c1ccc(C(=O)O)cc1", "note": "(centres undefined)", "inhibition": "-3.7%"}, {"compound": "Oc1ccc(C2CNCc3sccc32)cc1O", "note": "(centres undefined)", "inhibition": "15.7% (active)"}, {"compound": "N#CC(=C(\\N)Sc1ccccc1N)/C(C#N)=C(/N)Sc1ccccc1N", "inhibition": "44.1% (active)"}, {"compound": "NS(=O)(=O)c1cc2c(cc1Cl)NCNS2(=O)=O", "inhibition": "-0.5%"}, {"compound": "O=C(O)CNC(=O)C(CS)Cc1ccccc1", "note": "(centres undefined)", "inhibition": "-1.4%"}, {"compound": "O=C(O)c1ccccc1Nc1cccc(OCc2ccc3ccccc3n2)c1", "inhibition": "7.4% (active)"}, {"compound": "CCCOc1ccccc1-c1nc2n[nH]nc2c(=O)[nH]1", "inhibition": "-3%"}, {"compound": "O=C1NCC2(CCN(CCc3ccccc3)CC2)O1", "inhibition": "-1%"}, {"compound": "CNC(=O)c1cc2c(cn1)[nH]c1ccccc12", "inhibition": "-3.2%"}, {"compound": "CN1C(C(=O)Nc2ccccn2)=C(O)c2ccccc2S1(=O)=O", "inhibition": "-4.7%"}, {"compound": "CCN1CCc2nc(N)oc2CC1", "inhibition": "2.8% (active)"}, {"compound": "O=C1N=C(O)C(c2ccccc2)(c2ccccc2)N1", "inhibition": "-3.8%"}, {"compound": "O=C1N=C([O-])CN1/N=C/C1=C[C+]=C(c2ccc([N+](=O)[O-])cc2)O1", "inhibition": "3.6% (active)"}, {"compound": "NC(=O)c1cn(Cc2c(F)cccc2F)nn1", "inhibition": "1.3% (active)"}, {"compound": "CCN(CC)CC(=O)Nc1c(C)cccc1C", "inhibition": "-1.3%"}, {"compound": "C=C[C@H]1CN2CC[C@@H]1C[C@@H]2[C@H](O)c1ccnc2ccc(OC)cc12", "inhibition": "-1.1%"}, {"compound": "COCCc1ccc(OCC(O)CNC(C)C)cc1", "note": "(centres undefined)", "inhibition": "-2%"}]}]}
